# From PubChem BioAssay (Tox21)
# Results filed as inconclusive are left out. Values without a mark were called inactive. Active and inactive are the calls of the source. The call rests on the fitted dose curve.
# Target: Progesterone receptor (Homo sapiens) (UniProt P06401)
# Experiment: qHTS assay to identify small molecule agonists of the progesterone receptor (PR) signaling pathway (AID 1346784); further: nearly all actives have a fitted effect of over 30% in size
# Conditions: PR-UAS-bla HEK293T, beta-lactamase FRET ratio, 16 h; series mostly up to 92.4 µM; activation: at the top concentration
# Description: U.S. Tox21 Program National Center for Advancing Translational Sciences [NCATS] NIH Chemical Genomics Center [NCGC] U.S. Environmental Protection Agency [EPA] National Institutes of Environmental Health Sciences [NIEHS] National Toxicology Program [NTP] U.S. Food and Drug Administration [FDA] […] Endocrine disrupting chemicals (EDCs) and their interactions with steroid hormone receptors like PR causes disruption of normal endocrine function. To identify the compounds that activate PR signaling, a PR-UAS-bla GripTite cell line i.e. PR-UAS-bla HEK 293T (Invitrogen, Carlsbad, CA, USA) containing a beta-lactamase reporter gene under the control of an Upstream Activator Sequence (UAS) was used to screen Tox21 10K compound library.
# Tox21 Assay Protocol Summary: PR-UAS-bla HEK 293T cells were dispensed at 3,000 cells/5 uL of assay medium containing 2% charcoal stripped FBS per well into black wall/clear-bottom 1536-well plates using a Multidrop Combi (ThermoFisher Scientific, Waltham, MA) dispenser. After the assay plates were incubated at a 37C and 5% CO2 for 6hr, 23 nL of compounds dissolved in DMSO, positive controls or DMSO only was transferred to the assay plate by a Pintool station (Kalypsys, San Diego, CA). The plates were incubated at 37C and 5% CO2 for 16hr. Then 1 uL of LiveBLAzer B/G FRET substrate was added using a BioRAPTR FRD (Flying Reagent Dispenser, Aurora Discovery, San Diego, CA). After the plates were incubated at room temperature for 2 hours, fluorescence intensity was measured by an Envision plate reader (PerkinElmer, Shelton, CT).
# On the % scale 0 is the no-effect control and ±100 the full control effect; potency means the concentration at half of the fitted maximal effect.
# Progesterone receptor (Homo sapiens), sequence (P06401 whole entry, looked up): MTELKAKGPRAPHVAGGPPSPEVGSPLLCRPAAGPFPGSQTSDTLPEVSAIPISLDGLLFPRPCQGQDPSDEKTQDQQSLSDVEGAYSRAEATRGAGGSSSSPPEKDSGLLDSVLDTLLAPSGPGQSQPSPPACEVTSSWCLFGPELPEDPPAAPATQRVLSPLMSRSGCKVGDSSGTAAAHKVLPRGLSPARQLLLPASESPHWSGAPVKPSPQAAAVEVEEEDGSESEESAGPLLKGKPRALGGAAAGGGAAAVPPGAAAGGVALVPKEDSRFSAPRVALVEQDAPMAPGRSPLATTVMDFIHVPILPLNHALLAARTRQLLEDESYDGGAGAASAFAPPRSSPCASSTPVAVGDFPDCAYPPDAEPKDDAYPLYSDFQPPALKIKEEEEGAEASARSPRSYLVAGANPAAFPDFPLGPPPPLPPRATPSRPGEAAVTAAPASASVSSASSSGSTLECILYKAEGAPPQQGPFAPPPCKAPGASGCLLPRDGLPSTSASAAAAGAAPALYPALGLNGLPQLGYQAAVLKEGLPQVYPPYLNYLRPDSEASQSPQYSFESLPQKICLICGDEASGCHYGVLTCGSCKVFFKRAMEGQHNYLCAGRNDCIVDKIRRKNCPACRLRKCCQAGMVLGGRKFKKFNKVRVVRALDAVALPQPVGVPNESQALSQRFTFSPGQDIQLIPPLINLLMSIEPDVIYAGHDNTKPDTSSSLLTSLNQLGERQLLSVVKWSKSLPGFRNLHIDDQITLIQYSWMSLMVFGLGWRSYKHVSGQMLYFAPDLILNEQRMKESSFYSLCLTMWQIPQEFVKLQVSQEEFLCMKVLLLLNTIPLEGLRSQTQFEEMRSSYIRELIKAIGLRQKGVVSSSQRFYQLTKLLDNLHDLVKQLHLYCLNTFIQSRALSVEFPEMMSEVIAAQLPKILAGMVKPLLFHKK
SMILES,activation,Potency
CCOC(=O)c1c(C)n(C)c2ccc(O)cc12,-0.321% [at 42.5 µM],–
C[C@@H]1CCN(C(=O)[C@H](CCCN=C(N)N)NS(=O)(=O)c2cccc3c2NC[C@H](C)C3)[C@@H](C(=O)O)C1,-2.06% [at 42.5 µM],–
COC(=O)c1cc(C(=O)OC)cc(S(=O)(=O)O)c1,1.04%,–
CC(C[N+](C)(C)C)OC(N)=O (stereo not given),-1.6% [at 42.5 µM],–
CN1N=C(C(N)=O)CCC1=O,-0.56% [at 42.5 µM],–
CC(=O)OC/C=C(\C)CC/C=C(\C)CCC=C(C)C,–,inactive
Cc1cccn2c(=O)c(-c3nnn[nH]3)cnc12,2.07% [at 19 µM],–
O=c1n(CCO)c(=O)n(CCO)c(=O)n1CCO,0.529%,–
NC(=O)COCCN1CCN(C(c2ccccc2)c2ccc(Cl)cc2)CC1 (stereo not given),1.41% [at 42.5 µM],–
CCN(CC)CCNC(=O)c1cc(S(C)(=O)=O)ccc1OC,-1.63% [at 42.5 µM],–
CN1CCN(c2cc3c(cc2F)c(=O)c(C(=O)O)cn3-c2ccc(F)cc2)CC1,–,29.8 µM (active)
CCCCOCCOCCOCc1cc2c(cc1CCC)OCO2,–,inactive
CCN(CC)CCOCCOC(=O)C1(c2ccccc2)CCCC1,-5.11% [at 42.5 µM],–
CCCCCCCCCCCC,5.61%,–
Brc1c(NC2=NCCN2)ccc2nccnc12,0.681% [at 42.5 µM],–
N=c1nc(N2CCCCC2)cc(N)n1O,-0.367% [at 42.5 µM],–
O=C(CCCN1CCC(O)(c2cccc(C(F)(F)F)c2)CC1)c1ccc(F)cc1,-4.66% [at 42.5 µM],–
CCO/C([O-])=N/c1c[n+](N2CCOCC2)no1,0.818% [at 42.5 µM],–
CCCC(=O)O[C@]1(C(=O)CO)CC[C@H]2[C@@H]3CCC4=CC(=O)CC[C@]4(C)[C@H]3[C@@H](O)C[C@@]21C,–,0.841 µM (active)
CCCCCOC(=O)CCCCC,-0.614%,–

SMILES,activation,Potency
CC(C)(C)c1ccc(O)c(O)c1,2.26%,–
CC(=O)c1ccccc1O,0.871%,–
O=C(O)COc1nn(Cc2ccccc2)c2ccccc12,-4.44% [at 42.5 µM],–
C1CN(CCOCCN2CCOCC2)CCO1,-1.75%,–
OCCCC1CCCCC1,1.18%,–
ClC(Cl)(Br)Br,-2%,–
Cc1ccc(Cl)cc1Cl,-2.01%,–
C[C@](N)(Cc1ccc(O)cc1)C(=O)O,-0.125% [at 8.39 µM],–
CCOC(=O)c1cccc(N)c1,0.0879% [at 42.5 µM],–
O=[N+]([O-])c1ccc(F)cc1F,-0.625%,–
CN1CCC(=C2c3ccccc3CC(=O)c3sccc32)CC1,-4.8% [at 42.5 µM],–
COc1nc(N)nc2c1ncn2[C@@H]1O[C@H](CO)[C@@H](O)[C@@H]1O,1.79% [at 42.5 µM],–
CCCCCSCCCCC,-1.23%,–
CO[C@]12C[C@@H](COC(=O)c3cncc(Br)c3)CN(C)[C@@H]1Cc1cn(C)c3cccc2c13,-2.41% [at 42.5 µM],–
Cc1cc(O)cc2c1O[C@](C)(CCC[C@H](C)CCC[C@H](C)CCCC(C)C)CC2,0.419% [at 42.5 µM],–
COC(=O)c1c(Cl)c(Cl)c(C(=O)OC)c(Cl)c1Cl,3.56%,–
O=C(O)CCCl,-0.164%,–
Oc1ccc(C2CNCCc3c2cc(O)c(O)c3Cl)cc1 (stereo not given),-1.35% [at 42.5 µM],–
OC1CCCCC1c1ccccc1 (stereo not given),1.82%,–
NC(=O)c1ccc([N+](=O)[O-])cc1,1.24%,–
